Reference: PubChem BioAssay (EPA / NIEHS)
Calls of active or inactive are those of the source. Rule for the calls: active = hit-call score of the fitted dose curve at least 0.9, where 1 is the maximum; inactive = score below 0.9.

Assay: ATG_M_32_CIS: Attagene CIS-FACTORIAL HepG2 Assay for M32 Transcription Factor (Internal Marker) (AID 2282949);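 note: background control marker of the multiplexed CIS panel rather than a real target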
Conditions: HepG2 Attagene cis-factorial M32 reporter, mRNA; actives raise or lower the signal
Protocol: ATG_CIS is a cell-based, multiplexed-readout assay that uses HepG2, a human liver cell line, with measurements taken at 24 hours after chemical dosing in a 24-well plate.ATG_M_32_CIS is one of 52 assay component(s) measured or calculated from the ATG_CIS assay. It is designed to make measurements of mRNA induction, a form of inducible reporter, as detected with fluorescence intensity signals by Reverse transcription polymerase chain reaction (RT-PCR) and Capillary electrophoresis technology.Data from the assay component ATG_M_32_CIS was analyzed into 1 assay endpoint. This assay endpoint, ATG_M_32_CIS, was analyzed with bidirectional fitting relative to DMSO as the negative control and baseline of activity. Using a type of inducible reporter, measures of mRNA for gain or loss-of-signal activity can be used to understand the background control at the transcription factor-level as they relate to the gene . Furthermore, this assay endpoint can be referred to as a secondary readout, because this assay has produced multiple assay endpoints where this one serves a background control function. To generalize the intended target to other relatable targets, this assay endpoint is annotated to the background measurement intended target family, where the subfamily is internal marker.
Human liver HepG2 cells are transiently transfected with multiple reporter transcription units (MRTUs) in 6-well plates using FuGene 6 reagent (Roche; 3 ml FuGene/1 mg DNA). The MRTU constructs are regulated by a cis-regulating element (promoter). […] A major difference between the CIS and TRANS system is that in CIS activities of endogenous TFs are measured, whereas the TRANS assay evaluates changes in activities of exogenous, chimeric NR-Gal4 proteins. […] At the end of 24 hour incubation, total RNA was isolated using TriZol reagent (Invitrogen). The isolated RNA is then reverse-transcribed using oligo(dT) primer and Mo-MLV reverse transcriptase (Invitrogen) with DNAse I (Ambion) treatment for 30 min. The one-tenth of the produced cDNA was amplified by PCR using Taq DNA polymerase (Invitrogen) and two reporter sequence-specific primers. The PCR products were fluorescently labeled by primer extension with 6-arboxyfluorescein (6-FAM) 5'-labeled reporter sequence-specific primer (2 min at 95 C, 20 s at 68 C and 10 min at 72 C) and these products were digested with 5U of HpaI (New England Biolabs) for 2h at 37 C. The fragments were purified using Qiaquick PCR columns (Qiagen), analyzed on an ABI 3130xL genetic analyzer (Applied Biosystems) with peak positions identified by using a set of X-rhodamine (ROX)-labeled MapMarker1000 molecular weight standards (BioVentures). The raw capillary electrophoresis data was processed using Attagraph software (Attagene).

outcome, inactive:
NC(N)=Nc1nc(CSCCC(N)=NS(N)(=O)=O)cs1, CCCCCC1CCCC(=O)O1 (stereo not given), CCOc1ccc2c(c1)C(C)CC(C)(C)N2 (stereo not given), CC/C=C\CCO, CC[N+](CC)(CC(=O)Nc1c(C)cccc1C)Cc1ccccc1, CC(C)(Oc1ccc(Cl)cc1)C(=O)O, Cc1cccnc1, CN(C)CCCN1c2ccccc2CCc2ccc(Cl)cc21, CC1(C)S[C@@H]2[C@H](NC(=O)[C@H](N)c3ccccc3)C(=O)N2[C@H]1C(=O)O, O=C(Oc1ccccc1)c1ccccc1, Nc1ccc(S(=O)(=O)Nc2cnc3ccccc3n2)cc1, O=C(C(=O)c1ccccc1)c1ccccc1, C[C@H]1C[C@H]2[C@@H]3CCC4=CC(=O)C=C[C@]4(C)[C@@]3(F)[C@@H](O)C[C@]2(C)[C@@]1(O)C(=O)CO, NC(=O)c1ccc(N)cc1, F[B-](F)(F)F, COCCCN, CCCC[N+]1(C)CCCC1, CCC(C)=NO, O=[N+]([O-])c1ccc2nc[nH]c2c1, CN(C)Cc1cc(C(C)(C)C)c(O)c(C(C)(C)C)c1, Cc1cc(C)c(S(=O)(=O)O)cc1N=Nc1cc(S(=O)(=O)O)c2ccccc2c1O, O=C(c1ccccc1)c1ccccc1O, CC(=O)c1nccs1, N#CCN(CC#N)CCN(CC#N)CC#N, O=C(O)/C=C\C(=O)O, COC(=O)CCSCCC(=O)OC, CN(C)c1ccc(C(c2ccccc2)c2ccc(N(C)C)cc2)cc1, CC(C)=CCOC(=O)c1ccccc1, CCC(=O)OCc1ccc(OC)cc1, CC[N+](CC)(CC(=O)Nc1c(C)cccc1C)Cc1ccccc1 (tested in a mixture with another compound), OCCN(CCO)c1cccc(Cl)c1, CCCN[C@H]1CCc2nc(N)sc2C1, CC/C=C\CC1=C(C)CCC1=O, CCCCn1cc[n+](C)c1, CCO[Si](CCCN)(OCC)OCC, O=[N+]([O-])c1ccccc1C(F)(F)F, CN1CCCC1, O=C1CCCCCCCCCCCCCC1, CCCCCCCCCCC1CO1 (stereo not given), CCC(C)C1N=C(C)C(C)S1 (stereo not given)
